# The campaign covered roughly 68,000 compounds. About 2,700 (4%) showed an effect of 50% or more. The sample as a whole holds a higher share of strong results than the screen did.
# Test system: Plasmodium berghei
# Assay: Screen against P. berghei liver stage (PbLuc), transformed with Luciferase, at 2uM
# Format: functional, HepG2
# Conditions: tested at 2 uM
row,SMILES,INHIBITION
1,O=C(O)c1nnn(Cc2cccc(C(F)(F)F)c2)c1-c1cccnc1,39.9%
2,O=C(CN1CCC(Nc2ncccn2)CC1)Nc1ccccc1,36.28%
3,COCCC1(CNC(=O)NCC2CCCN(C)C2)CCCC1 (configuration not stated),-24.61%
4,CC(C)(C)c1nnc(CSc2ccccn2)o1,58.9%
5,Cc1nccn1-c1ncccc1NC(=O)CCOCC(C)C,53.54%
6,CCCc1nc(N2CCCN(c3ncccn3)CC2)c2cnn(C)c2n1,17.73%
7,O=C(NC1CCN(c2ncccc2F)C1)c1cccc(-n2ccnn2)c1 (configuration not stated),25.78%
8,COCCN1CCCC(CCCc2ccccn2)(C(N)=O)C1 (configuration not stated),55.74%
9,O=C(CCc1ccsc1)Nc1ccnn1C1CCS(=O)(=O)C1 (configuration not stated),-38.89%
10,Cc1cc(S(=O)(=O)Nc2cccc(OC(F)F)c2)sc1C(=O)O,68.61%
11,c1cnn(C[C@@H]2C[C@@H]3CN(CC4CC4)CC[C@@H]3N2c2nccs2)c1,-11.68%
12,CCn1c(-c2ccccc2)nn(CC(=O)NCCc2ccc(C)s2)c1=O,47.25%
13,CCNC(=O)CN1CCCC(c2ccc(C(=O)O)cc2)C1 (configuration not stated),2.06%
14,O=C1NCCN1C1CCN(Cc2coc(-c3ccc(F)cc3)n2)CC1,17.31%
15,CS(=O)(=O)N1CCN(C(=O)c2cc(-c3cccs3)cs2)CC1,-23.8%
16,O=C1CN(C(=O)C2CCCCC2)CC(O)CN1Cc1ccc(Cl)cc1 (configuration not stated),43.15%
17,COc1cc(-c2nc3c([nH]2)CCCNC3=O)ccc1O,-58.91%
18,CCCc1nc(CNC(C)Cn2cccn2)cs1 (configuration not stated),-6.71%
19,Cn1ncc2c1C(COCC1CC1)CN(S(C)(=O)=O)C2 (configuration not stated),51.72%
20,Cn1cc(CN2CC[C@H]3O[C@H](C(=O)Nc4cnccn4)CC[C@H]32)cn1,-20.89%
21,CCc1nsc(N2CCN(C(=O)COc3ccccc3)CC2)n1,61.82%
22,CCc1cnc(CN(C(C)=O)C2CCN(CCc3ccncc3)C2)o1 (configuration not stated),17.31%
23,CCc1[nH]ncc1C(=O)N1CCCC(n2nc(C)nc2C)C1 (configuration not stated),54.85%
24,Cc1cccc(-c2noc(CNC(C)Cn3cc(C)cn3)n2)c1 (configuration not stated),-26.75%
25,CCc1cc(NCc2ccccc2CN2CCCC2)n2ncnc2n1,-23.61%
26,Cc1cnn(C2CCCN(C(=O)c3ccc(N(C)C)nn3)C2)c1 (configuration not stated),69.41%

row,SMILES,INHIBITION
1,CN(C)CCC1CCN(Cc2ccn(C)c(=O)c2)CC1,16.84%
2,CN(C)Cc1nnc(C2CCCN(c3nc(C(N)=O)cs3)C2)n1C (configuration not stated),12.29%
3,Cc1ccc(N2C[C@H]3CCN(Cc4ccncc4)C[C@H]3C2)nn1,16.63%
4,CC(C)(C)c1noc(CCCC(=O)NCC2CCS(=O)(=O)C2)n1 (configuration not stated),-12.82%
5,O=C(Cc1cccnc1)NCCSc1ccccc1F,-10.89%
6,CCCc1cc(C(=O)N(C)Cc2cccc3ncccc23)n(C)n1,-24.24%
7,O=C(C1CN(c2ncc(F)cn2)CC12CCOCC2)N1CC=CC1 (configuration not stated),-78.69%
8,CN(C)c1ncccc1C(=O)N1CCCC1Cn1cccn1 (configuration not stated),7.13%
9,Cc1ccc(-c2noc(CN3CCc4cncnc4C3)n2)cc1,-49.27%
10,CC(C)C(c1cccnc1)N(C)C(=O)Cc1c(F)cccc1F (configuration not stated),54.29%
11,CN(C)S(=O)(=O)N1C[C@H]2CC[C@@H](C1)N(Cc1ccc3c(c1)OCCO3)C2,8.48%
12,CCOc1ccc(CN2C(=O)CC3(CCCC3)C2=O)nc1,-32.8%
13,CCOc1ccc(S(=O)(=O)N(C)Cc2cnn(CC)c2)cc1,-44.7%
14,Cn1cnc(S(=O)(=O)NCC2(O)CCc3ccccc3C2)c1 (configuration not stated),53.33%
15,CCOC(=O)N1CC2(CCNCC2)c2cc(Cl)ccc21,-12.43%
16,O=C(CSCC1CC1)N1C[C@H]2CC[C@@H](C1)N(Cc1ccccn1)C2=O,36.66%
17,COc1cccc(C(=O)C2CCCN(c3cc(C#N)ccn3)C2)c1 (configuration not stated),-45.86%
18,Cc1noc(C)c1CN1C[C@@H](C(=O)O)[C@H](c2ccccc2)C1,-0.59%
19,N#Cc1c(Cl)nsc1N1CCN(CC2CCCCC2)CC1,29.89%
20,CC(NCC(=O)Nc1ccc(N2CCCCCC2)cc1)c1cccs1 (configuration not stated),23.68%
21,Cc1c[nH]nc1C1CCN(C(=O)C2CCCC2)C1 (configuration not stated),41.21%
22,CN(C)c1ncccc1CNC(=O)N(Cc1ccccc1F)C1CC1,-20.35%
23,O=C(NCC(=O)N1CCN(c2ccccc2)CC1)c1sccc1C1CC1,-31.42%
24,c1ccc2sc(CN3CCOC(Cn4cccn4)C3)nc2c1 (configuration not stated),-88.54%
25,O=C(CC1CCN(c2cccnn2)CC1)Nc1cccnc1,50.17%
26,COCCNC(=O)Nc1ccc(-n2cncn2)c(F)c1,0.26%

# From ChEMBL document CHEMBL4513216, “Probing the Open Global Health Chemical Diversity Library for Multistage-Active Starting Points for Next-Generation Antimalarials” (ACS Infect Dis, 2020)
